{"source": "PubChem BioAssay", "key": {"[1]": {"experiment": "growth inhibition of DIPG glioma cells, dose response, cell-based, SU-DIPG-XVII, MIPE5.0, CellTiter-Glo, qHTS (AID 1347060; cut-off not given, nearly all actives have AC50 up to about 26 µM;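 note: cells exposed to compound for 48 hours before viability readout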)", "settings": "SU-DIPG-XVII viability, CellTiter-Glo ATP luminescence"}, "[2]": {"experiment": "growth inhibition of DIPG glioma cells, dose response, cell-based, SU-DIPG-XIII, MIPE4.0, CellTiter-Glo, qHTS (AID 1347061; cut-off not given, nearly all actives have AC50 up to about 37 µM;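 note: cells exposed to compound for 48 hours before readout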)", "settings": "SU-DIPG-XIII viability, CellTiter-Glo ATP luminescence"}, "[3]": {"experiment": "growth inhibition of DIPG glioma cells, dose response, cell-based, JHH-DIPG-1, MIPE4.0, CellTiter-Glo, qHTS (AID 1347062; cut-off not given, nearly all actives have AC50 up to about 27 µM;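 note: cells exposed to compound for two days before readout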)", "settings": "JHH-DIPG-1 viability, CellTiter-Glo ATP luminescence"}, "[4]": {"experiment": "growth inhibition of DIPG glioma cells, dose response, cell-based, SU-DIPG-IV, MIPE4.0, CellTiter-Glo, qHTS (AID 1347063; cut-off not given, nearly all actives have AC50 up to about 30 µM;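 note: compound exposure lasted 48 hours before the viability readout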)", "settings": "SU-DIPG-IV viability, CellTiter-Glo ATP luminescence"}, "[5]": {"experiment": "growth inhibition of DIPG glioma cells, dose response, cell-based, SU-DIPG-XIII, MIPE5.0, CellTiter-Glo, qHTS (AID 1347064; cut-off not given, nearly all actives have AC50 up to about 23 µM;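 note: cells exposed to compound for 48 hours before the viability read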)", "settings": "SU-DIPG-XIII viability, CellTiter-Glo ATP luminescence"}, "[6]": {"experiment": "viability loss in pontine glioma line – cell-based, SU-DIPG-XXV, MIPE5.0, CellTiter-Glo, qHTS, dose response (AID 1347065; cut-off not given, nearly all actives have AC50 up to about 26 µM;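 note: cells exposed to compound for 48 hours before ATP readout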)", "settings": "CellTiter-Glo ATP luminescence"}, "[7]": {"experiment": "SU-DIPG-VI glioma cell viability, MIPE4.0 library, CellTiter-Glo luminescence, qHTS (AID 1347066; cut-off not given, nearly all actives have AC50 up to about 30 µM;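 note: cells exposed to compound for 48 hours before readout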)", "settings": "CellTiter-Glo ATP luminescence"}, "[8]": {"experiment": "JHH-DIPG-1 glioma cell viability, MIPE5.0 library, CellTiter-Glo luminescence, qHTS (AID 1347067; cut-off not given, nearly all actives have AC50 up to about 26 µM;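 note: cells exposed to compound for 48 hours before readout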)", "settings": "JHH-DIPG-1 glioma viability, CellTiter-Glo ATP luminescence"}, "[9]": {"experiment": "SU-DIPG-XXV glioma cell viability, MIPE5.0 library, qHTS (AID 1347068; cut-off not given, nearly all actives have IC50 up to about 30 µM;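 note: cells exposed to compound for 48 hours before viability readout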)"}, "[10]": {"experiment": "sensitizers of A549 cells to miR-34 induction, primary screen, imaging, A549 dox-inducible miR-34, nuclei and caspase counts (AID 1347080;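 active = compounds whose cell count with miR-34 switched on is under 0.7 times the count with it off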)", "settings": "A549 miR-34 inducible, Hoechst nuclei count, 48 h"}, "[11]": {"experiment": "survival rescue of mitochondrial mutant cells in low glucose, primary screen, MELAS cybrids, Rieske KO mouse fibroblasts, CellTiter-Glo (AID 1508586;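 active = mean z-score across replicates of 1.96 or higher in either the MELAS or the Rieske mutant cell line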;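 note: z relative to plate mean and SD of compound and empty wells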)"}, "[12]": {"experiment": "LFS_MB_P medulloblastoma growth inhibition, cell-based, chromothripsis tumors, cisplatin or BGB combos (AID 1671449);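 note: cells exposed for 96 hours; 0% = vehicle DMSO and 100% = killing by high DMSO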", "settings": "LFS_MB_P medulloblastoma cells"}, "[13]": {"experiment": "HDN33 neuroblastoma growth inhibition, cell-based, chromothripsis tumors, cisplatin or BGB combos (AID 1671450);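 note: cells exposed to compound for four days; 0% = vehicle DMSO and 100% = cell killing by high DMSO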", "settings": "HDN33 neuroblastoma cells, stronger effect = higher value"}, "[14]": {"experiment": "ICB984 medulloblastoma cell growth inhibition, synergistic combos for chromothripsis tumors, cisplatin or BGB combos (AID 1671451; call rule not given here;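 note: cells exposed for 96 hours before readout; 0% = vehicle DMSO and 100% = killing by high DMSO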)", "settings": "ICB984 medulloblastoma cells, drug combinations, stronger effect = higher value"}, "[15]": {"experiment": "HTB85 osteosarcoma cell growth inhibition, synergistic combos for chromothripsis tumors, BGB or cisplatin IC20 combos (AID 1671453);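 note: cells exposed for 96 hours before readout; 0% = vehicle DMSO and 100% = high DMSO killing control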", "settings": "HTB85 osteosarcoma cells, drug combinations, stronger effect = higher value"}, "[16]": {"experiment": "MDA-MB-436 breast carcinoma cell growth inhibition, synergistic combos for chromothripsis tumors, BGB or cisplatin combos (AID 1671458; call rule not given here;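 note: cells exposed for 96 hours; 0% = vehicle DMSO and 100% = killing by high DMSO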)", "settings": "MDA-MB-436 breast carcinoma growth inhibition, drug combinations, stronger effect = higher value"}, "[17]": {"experiment": "growth inhibition of BT084 medulloblastoma cells, cell-based, ICGC_MB145, cisplatin and BGB IC40 combos (AID 1671461);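 note: cells exposed to drugs for 96 hours; 0% = vehicle DMSO and 100% = high DMSO full killing control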", "settings": "drug combinations, stronger effect = higher value"}, "[18]": {"experiment": "growth inhibition of RCMB18 medulloblastoma cells, cell-based, cisplatin and BGB IC40 combos (AID 1671462);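 note: cells exposed to compound for four days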", "settings": "stronger effect = higher value"}}, "note": "Inconclusive results are not listed. Active and inactive are the calls of the source. Cut-off read from the data, not from the text of the source, unless noted: active = inhibition above about 80%; inactive = the rest.", "data": [{"smiles": "Nc1ncnc2c1c(-c1cnc3[nH]ccc3c1)nn2C1CCCC1", "values": [{"measurement": "AC50", "setting": "[1]", "result": "934 nM (active)"}, {"measurement": "AC50", "setting": "[2]", "result": "3720 nM (active)"}, {"measurement": "AC50", "setting": "[3]", "result": "6620 nM (active)"}, {"measurement": "AC50", "setting": "[4]", "result": "296 nM (active)"}, {"measurement": "AC50", "setting": "[5]", "result": "1320 nM (active)"}, {"measurement": "AC50", "setting": "[6]", "result": "661 nM (active)"}, {"measurement": "AC50", "setting": "[7]", "result": "4690 nM (active)"}, {"measurement": "AC50", "setting": "[8]", "result": "1660 nM (active)"}, {"measurement": "IC50", "setting": "[9]", "result": "1660 nM (active)"}, {"measurement": "fold change", "setting": "[10]; stronger effect = lower value, cell number ratio, induced over uninduced", "result": "0.933 (inactive)"}, {"measurement": "fold change", "setting": "[10]; measured here: relative caspase fold change +Dox/-Dox", "result": 0.447}, {"measurement": "cell count", "setting": "[10]; measured here: total cells with miR-34 induction, stronger effect = lower value", "result": 1360}, {"measurement": "cell count", "setting": "[10]; measured here: total cells without miR-34 induction", "result": 1460}, {"measurement": "z-score", "setting": "[11]; MELAS cybrid survival, CellTiter-Glo 48 h, stronger effect = higher value", "result": "2.61 (active)"}, {"measurement": "z-score", "setting": "[11]; Rieske KO mouse fibroblast survival, CellTiter-Glo 72 h", "result": -3.58}, {"measurement": "inhibition", "setting": "[12]; at 0.5 µM, stronger effect = higher value", "result": "-21.6% (inactive)"}, {"measurement": "inhibition", "setting": "[12]; measured here: combination with BGB IC20, at 0.005 µM", "result": -12.8, "unit": "%"}, {"measurement": "inhibition", "setting": "[12]; measured here: combination with BGB IC40, at 0.005 µM", "result": -34.4, "unit": "%"}, {"measurement": "inhibition", "setting": "[12]; measured here: combination with BGB IC40, at 0.05 µM", "result": -33.1, "unit": "%"}, {"measurement": "inhibition", "setting": "[12]; measured here: combination with cisplatin, at 0.5 µM, stronger effect = higher value", "result": -37.9, "unit": "%"}, {"measurement": "inhibition", "setting": "[12]; measured here: combination with cisplatin, at 5 µM, stronger effect = higher value", "result": 101, "unit": "%"}, {"measurement": "inhibition", "setting": "[13]; BGB combo, at 5 µM", "result": 93.7, "unit": "%"}, {"measurement": "inhibition", "setting": "[13]; at 0.5 µM", "result": "34.8% (inactive)"}, {"measurement": "inhibition", "setting": "[13]; cisplatin combo, at 5 µM", "result": 89.8, "unit": "%"}, {"measurement": "inhibition", "setting": "[13]; measured here: with BGB IC20 combination, at 0.5 µM", "result": 27.9, "unit": "%"}, {"measurement": "inhibition", "setting": "[13]; measured here: with cisplatin IC20 combination, at 0.5 µM", "result": 38.9, "unit": "%"}, {"measurement": "inhibition", "setting": "[13]; single agent, at 5 µM", "result": 94.1, "unit": "%"}, {"measurement": "inhibition", "setting": "[14]; BGB IC20 combo, at 0.005 µM", "result": 3.47, "unit": "%"}, {"measurement": "inhibition", "setting": "[14]; BGB IC40 combo, at 0.005 µM", "result": 0.136, "unit": "%"}, {"measurement": "inhibition", "setting": "[14]; BGB IC40 combo, at 0.05 µM", "result": 75.2, "unit": "%"}, {"measurement": "inhibition", "setting": "[14]; at 0.5 µM", "result": "-26.8% (inactive)"}, {"measurement": "inhibition", "setting": "[14]; cisplatin combo, at 0.05 µM", "result": 74.3, "unit": "%"}, {"measurement": "inhibition", "setting": "[14]; cisplatin combo, at 0.5 µM", "result": -46.2, "unit": "%"}, {"measurement": "inhibition", "setting": "[14]; cisplatin combo, at 5 µM", "result": -4.06, "unit": "%"}, {"measurement": "inhibition", "setting": "[14]; measured here: 5 uM single agent, at 5 µM", "result": -4.21, "unit": "%"}, {"measurement": "inhibition", "setting": "[15]; at 0.5 µM", "result": "49.5% (inactive)"}, {"measurement": "inhibition", "setting": "[15]; measured here: with BGB IC20, at 0.5 µM", "result": 55.4, "unit": "%"}, {"measurement": "inhibition", "setting": "[15]; measured here: with BGB IC20, at 5 µM", "result": 97.6, "unit": "%"}, {"measurement": "inhibition", "setting": "[15]; measured here: with cisplatin IC20, at 0.5 µM", "result": 38.8, "unit": "%"}, {"measurement": "inhibition", "setting": "[15]; measured here: with cisplatin IC20, at 5 µM", "result": 94.1, "unit": "%"}, {"measurement": "inhibition", "setting": "[15]; single agent, at 5 µM", "result": 95.9, "unit": "%"}, {"measurement": "inhibition", "setting": "[16]; at 0.5 µM", "result": "-11.6% (inactive)"}, {"measurement": "inhibition", "setting": "[16]; measured here: BGB combination, at 0.5 µM", "result": 0.573, "unit": "%"}, {"measurement": "inhibition", "setting": "[16]; measured here: BGB combination, at 5 µM", "result": 42.9, "unit": "%"}, {"measurement": "inhibition", "setting": "[16]; measured here: cisplatin combination, at 0.5 µM", "result": -39.3, "unit": "%"}, {"measurement": "inhibition", "setting": "[16]; measured here: cisplatin combination, at 5 µM", "result": 36.2, "unit": "%"}, {"measurement": "inhibition", "setting": "[17]; at 0.5 µM", "result": "26.7% (inactive)"}, {"measurement": "inhibition", "setting": "[17]; cisplatin combination, at 0.5 µM", "result": 42.3, "unit": "%"}, {"measurement": "inhibition", "setting": "[17]; cisplatin combination, at 5 µM", "result": 38.7, "unit": "%"}, {"measurement": "inhibition", "setting": "[17]; measured here: BGB IC40 combination 0.05 uM, at 0.05 µM", "result": -23, "unit": "%"}, {"measurement": "inhibition", "setting": "[17]; single agent, at 5 µM", "result": 59.1, "unit": "%"}, {"measurement": "inhibition", "setting": "[18]; at 0.5 µM", "result": "1.21% (inactive)"}, {"measurement": "inhibition", "setting": "[18]; cisplatin combo, at 5 µM", "result": 73.6, "unit": "%"}, {"measurement": "inhibition", "setting": "[18]; measured here: BGB IC40 combination, at 0.05 µM", "result": -7.03, "unit": "%"}, {"measurement": "inhibition", "setting": "[18]; measured here: combination with cisplatin, at 0.5 µM", "result": -23.9, "unit": "%"}, {"measurement": "inhibition", "setting": "[18]; single agent, at 5 µM", "result": 64.6, "unit": "%"}]}]}
